# Data from PubChem BioAssay AID588382 (National Center for Advancing Translational Sciences (NCATS), 2011).
# The whole screen tested about 1,300 compounds, of which about 150 (12%) were called active. A call without a number means that no potency is given here. Roughly 30% stayed inconclusive and do not appear here. The call rests on the fitted dose curve; in most records, active means well fitted cell-killing curve with a large enough effect; inconclusive means small, poorly fitted or top-dose-only effect, or effect the other way; inactive means flat fitted curve, though single readings scatter. The sample as a whole holds a higher share of actives than the screen did.
# Experiment: qHTS of small molecules that selectively kill Giardia lamblia: Hit Validation in HepG2 cytotox;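 further: compound exposure lasted overnight at 37 deg C; nearly all actives have a fitted effect of over 55% in size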
# Settings: cell viability; Potency: HepG2 cytotoxicity; series mostly up to 38.3 µM
# Text: Giardia lamblia is a human pathogen afflicting impoverished nations, and the most common cause of outbreaks of diarrhea in the United States. Giardia has been classified by the CDC as a category B bioterrorism organism. The favored anti giardiasis drugs in the US are metronidazole or tinidazole, compounds that have undesirable side effects. Moreover, increasing resistance to drug regimes and recurrence are a concern. It is thus clear that alternative drug treatments are needed.
# In a collaboration between the University of Maryland, College Park and the NIH Chemical Genomics Center, a bioluminescence Giardia viability assay based on the trophozoites' ATP content was developed. This assay is suitable for high throughput screening, and miniaturized the assay for compound screening in 1536-well plates. The goal of the project is to screen the Molecular Libraries Small Molecule Repository (MLSMR) for compounds that selectively kill Giardia trophozoites. This counterscreen looks at the toxicity of the compounds against the human HepG2 cell line.
# NIH Chemical Genomics Center [NCGC]
# NIH Molecular Libraries Probe Centers Network [MLPCN]
# Assay Submitter (PI): Osnat Herzberg, University of Maryland, College Park, MD.
# 4 uL of HepG2 cells ae dispensed into white 1536-well plates. They are incubated overnight at 37 deg C and then 23 nL of compounds are transferred to the wells with a pintool. Plates are incubated overnight at 37 deg C. 2 uL of ATPLite is added and the plates are incubated for 15 min at room temperature before they are read on the ViewLux for luminiescence.
# Potency means the concentration at half of the fitted maximal effect.
row,SMILES,Potency
1,COC(COC(N)=O)C1=C(N2CC2)C(=O)C(C)=C(N2CC2)C1=O (stereo not given),185 nM (active)
2,Cc1ccc(C(c2nnnn2Cc2ccccc2)N2CC=C(c3ccc(F)cc3)CC2)cc1 (stereo not given),inactive
3,CCCCn1c(=O)c(C(=O)NCc2ccccc2OC)c(O)c2ccccc21,inactive
4,O=[N+]([O-])c1cc([As](=O)(O)O)ccc1O,inactive
5,Cc1nc2c(=O)n(C)c(=O)nc-2n(C)n1,656 nM (active)
6,CC(C)(O)C1C2OC(=O)C1C1(O)CC3OC34C(=O)OC2C14C (stereo not given),inactive
7,CN(c1ccccc1)c1ccc([N+](=O)[O-])c2nonc12,inactive
8,O=c1c2ccccc2nc(/C=C/c2ccc(O)cc2)n1-c1cccc(O)c1,inactive
9,CC1=C(N2CC2)C(=O)C(CO)=C(N2CC2)C1=O,65.6 nM (active)
10,CCOc1ccc(-n2c(-c3cccs3)nc3ccccc3c2=O)cc1,inactive
11,Cc1nc2ccccc2c(=O)n1-c1cc([N+](=O)[O-])cc([N+](=O)[O-])c1,inactive
12,C[N+]12CCC(CC1)C(=C(c1ccccc1)c1ccccc1)C2,inactive
13,COC1/C=C/C=C(\C)Cc2cc(O)c(Cl)c(c2)N(C)C(=O)CC(OC(=O)C(C)C)C2(C)OC2C(C)C2CC1(O)NC(=O)O2 (stereo not given),inactive
14,NC(=O)c1cc(N2CC2)c([N+](=O)[O-])cc1[N+](=O)[O-],inactive
15,CN(C)C(=O)Oc1ccc(Br)c2ccccc12,inactive
16,[Hg+][c]1ccccc1,1850 nM (active)
17,O=c1c2ccccc2nc(/C=C/c2ccc([N+](=O)[O-])o2)n1-c1ccc(O)cc1,3690 nM (active)
18,O=[N+]([O-])c1ccc(-c2ccccc2)c([As](=O)(O)O)c1,inactive

row,SMILES,Potency
1,C[C@H]1C[C@@H](C)C(=O)[C@@H]([C@H](O)CC2CC(=O)NC(=O)C2)C1,inactive
2,Cc1cc([N+](=O)[O-])c2ccccc2[n+]1[O-],1170 nM (active)
3,CCOC(=O)C1CCCN(c2ccc([N+](=O)[O-])c3nonc23)C1 (stereo not given),inactive
4,O=[N+]([O-])c1ccc(O)c([N+](=O)[O-])c1,inactive
5,c1ccc2c(c1)[I+]c1ccccc1-2,82.6 nM (active)
6,c1ccc2c(c1)[IH]c1ccccc1-2,92.7 nM (active)
7,CC1CC(C)CC(C)C(O)C(C#N)=CC=CCC(C2CCCC2C(=O)O)OC(=O)CC(O)C(C)C1 (stereo not given),2330 nM (active)
8,C=CC1CN2CCC1CC2[C@@H](OC(=O)c1ccc(OC)cc1)c1ccnc2ccccc12 (stereo not given in full),inactive
9,CCn1nc(/C=C/c2ccccc2)nc2c(=O)n(C)c(=O)nc1-2,6560 nM (active)
10,CC(C)c1ccc(N=Nc2c(O)[nH]c(=O)[nH]c2=O)cc1,inactive
11,CNC(=O)Oc1cccc(-c2cn3cc(Cl)ccc3n2)c1,1850 nM (active)
12,C[C@@H]1C[C@@H]([C@H](O)CC2CC(=O)NC(=O)C2)C(=O)[C@@H](C)C1,inactive
13,CN1CCN(c2ccc([N+](=O)[O-])c3cccnc23)CC1,inactive
14,COC(=O)c1nc(-c2ccc3c(n2)C(=O)C(N)=C(OC)C3=O)c(N)c(-c2ccc(OC)c(OC)c2O)c1C,1040 nM (active)
15,Fc1ccc(C2NCCc3[nH]cnc32)cc1 (stereo not given),inactive
16,NN=C(N)N,inactive
17,CC1CN(c2ccc([N+](=O)[O-])c3cccnc23)CC(C)N1 (stereo not given),inactive
